# Sampled rows, rich in hits. Any-hit rate of the full collection: about 10%.
# L3MBTL1 inh = qHTS Assay for the Inhibitors of L3MBTL1; Lethal(3)malignant brain tumor-like protein 1 (Homo sapiens), Q9Y468; AlphaScreen L3MBTL1–H3K9me1 peptide binding; Potency, µM (top dose mostly 57.1 µM), for inactives: at the highest dose activity, negative = inhibition, usual class: inhibitors; hit rate 0.66% among 230,000; AID 485360, 2010; note: % is set by controls: 0 for no effect and ±100 for the full control effect; nearly all actives have a fitted effect of over 60% in size
# Target sequence (Q9Y468 whole entry, looked up): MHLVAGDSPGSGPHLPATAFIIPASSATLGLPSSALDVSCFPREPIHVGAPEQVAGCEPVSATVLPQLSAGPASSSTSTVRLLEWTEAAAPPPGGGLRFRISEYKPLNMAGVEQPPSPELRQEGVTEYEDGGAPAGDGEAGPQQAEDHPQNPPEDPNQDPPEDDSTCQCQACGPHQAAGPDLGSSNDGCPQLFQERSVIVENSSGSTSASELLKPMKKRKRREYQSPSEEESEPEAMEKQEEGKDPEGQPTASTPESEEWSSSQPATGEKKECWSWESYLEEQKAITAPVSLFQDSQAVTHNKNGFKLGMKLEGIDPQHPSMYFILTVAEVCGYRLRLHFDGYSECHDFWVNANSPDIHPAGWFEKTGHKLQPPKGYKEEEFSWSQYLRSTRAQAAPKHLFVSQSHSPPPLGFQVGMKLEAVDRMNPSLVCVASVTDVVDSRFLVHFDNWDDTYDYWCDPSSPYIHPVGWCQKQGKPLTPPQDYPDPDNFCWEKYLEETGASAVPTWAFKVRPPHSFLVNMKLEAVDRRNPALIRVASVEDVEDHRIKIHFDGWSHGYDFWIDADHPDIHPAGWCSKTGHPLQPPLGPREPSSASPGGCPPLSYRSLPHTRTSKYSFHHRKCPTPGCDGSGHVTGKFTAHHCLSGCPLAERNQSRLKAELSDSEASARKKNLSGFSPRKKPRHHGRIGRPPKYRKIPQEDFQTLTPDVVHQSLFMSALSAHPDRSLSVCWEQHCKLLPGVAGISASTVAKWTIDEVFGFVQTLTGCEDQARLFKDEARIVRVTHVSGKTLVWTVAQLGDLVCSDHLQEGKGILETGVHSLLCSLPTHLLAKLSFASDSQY
#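 First, the protein-peptide complex forms for 30 min at room temperature (L3MBTL1 50 nM, biotinylated H3K9me1 peptide 75 nM). Next, compounds are pin-transferred and incubated 30 min. Finally, AlphaScreen beads are added and read after 30 min.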
# BAZ2B block = qHTS Assay for Inhibitors of BAZ2B. hit rate 4.4% among 360,000. Potency, µM (highest dose often 114 µM), inactives show at the top dose activity change, negative = inhibition, usual class: inhibitors. Bromodomain adjacent to zinc finger domain protein 2B (Homo sapiens), Q9UIF8. AlphaScreen BAZ2B-H3K14Ac peptide displacement; note: % is set by controls: 0 for no effect and ±100 for the full control effect; nearly all actives have a fitted effect of over 60% in size
#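 In this displacement format the biotinylated H3(5-23) peptide acetylated at Lys14 serves as ligand at 50 nM, with BAZ2B at 50 nM in PBS pH 7.4 containing 0.01% Tween-20. Donor and acceptor beads are 10 ug/mL final.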
# HP1b chromo inh = HTS for Inhibitors of HP1-beta Chromodomain Interactions with Methylated Histone Tails. AlphaScreen HP1-beta / biotin-H3K9me3 peptide binding. hit rate 0.56% among 390,000. Chromobox protein homolog 1 (Homo sapiens), P83916. Potency, µM (titrated, usually from 114 µM), for the others: at the highest dose activity change, negative = inhibition, most hits filed as inhibitors. AID 540317, 2011; note: nearly all actives have a fitted effect of over 70% in size
#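 AlphaScreen: HP1-beta (50 nM) preformed 30 min with biotin-H3(1-18)K9me3 peptide (50 nM) in PBS pH 7.4, 0.01% Tween-20. Compound added for 30 min at RT, then streptavidin donor/nickel chelate acceptor beads (10 ug/mL) for 30 min.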
# G9a inh = qHTS Assay for Inhibitors of Histone Lysine Methyltransferase G9a. hit rate 8.8% among 350,000. Potency, µM (highest dose often 102 µM), inactives show at the top dose activity, negative = inhibition, usual class: inhibitors. AID 504332, 2011. G9a H3K9 monomethylation, AlphaScreen, 2 h. Histone-lysine N-methyltransferase EHMT2 (Homo sapiens), Q96KQ7; note: % is set by controls: 0 for no effect and ±100 for the full control effect; nearly all actives have a fitted effect of over 75% in size
#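 Using a bead-based AlphaScreen, monomethylated H3K9 product from 2 h room-temperature reactions (G9a 20 nM, peptide 500 nM, SAM 20 uM) was detected with 0.5 ug/mL rabbit anti-H3K9me1 antibody.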
# GLS inhibitor = qHTS for Inhibitors of Glutaminase (GLS) | Potency, µM (titrated, usually from 45.5 µM), without a hit: top-dose activity change, negative = inhibition, most hits filed as inhibitors | GLS enzymatic activity, qHTS titration | hit rate 0.21% among 410,000; note: % is set by controls: 0 for no effect and ±100 for the full control effect
#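 Read-out is an Amplex red fluorescence increase coupled through glutamate oxidase and HRP, measured before and after 30 min room-temperature incubation. hKGA is in 45 mM KH2PO4 (pH 8.2) with 0.02% Tween-20; glutamine added as 1mM solution.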
# JMJD2A Tudor = qHTS Assay for Inhibitors of JMJD2A-Tudor Domain. Potency, µM (doses to about 114 µM), inactives show at the highest dose activity change, negative = inhibition, hits mostly inhibitors. hit rate 4.4% among 390,000. Lysine-specific demethylase 4A (Homo sapiens), O75164. AlphaScreen JMJD2A-Tudor / H3K4me3 peptide binding; note: % is set by controls: 0 for no effect and ±100 for the full control effect; nearly all actives have a fitted effect of over 50% in size
# * = called active by the depositor; u = inconclusive; x = no result shown; [ ] = another dose, or the depositor's remark. Calls come from the whole dose curve; as a rule, active = well fitted curve in the direction sought with a large enough effect; inconclusive = small, poorly fitted or top-dose-only effect, or another doubt; inactive = no such curve, though single readings can be large; an effect the other way counts as inactive or inconclusive. Potency is the fitted concentration of half-maximal effect.
SMILES,L3MBTL1 inh,BAZ2B block,HP1b chromo inh,G9a inh,GLS inhibitor,JMJD2A Tudor
COc1ccc(CNC(=O)Cn2nc(N3CCN(c4ccccc4)CC3)ccc2=O)c(OC)c1,x,-30%,18%,-1%[59 µM],35%,-15%
CSc1sc(C)cc1C1C(C#N)=C(N)N(c2cccnc2)C2=C1C(=O)CC(C)(C)C2 (stereo not given),-2%,-5%,40%,u,1%,-7%
CNC(=S)Nc1cccc(C(C)=O)c1,-2%,-17%,22%,-17%,14%,-4%[11.4 µM]
COc1ccc(C(=O)Oc2c(CN3CCOCC3)cc(Cl)c3cccnc23)cc1,x,50µM*,34%,u,-8%,u
Cc1ccc(Nc2nnc(-c3ccc(C)c(S(=O)(=O)N4CCOCC4)c3)c3ccccc23)c(C)c1,x,-19%,14%,-46%[59 µM],0%,-21%
COC(=O)c1c(SCC(=O)Nc2cccc(C(F)(F)F)c2)[nH]c2ccccc2c1=O,x,-13%,15%,12%[59 µM],-2%,-12%
Cc1nn(C)cc1-c1n[nH]c(=S)n1-c1ccc(F)cc1,4%,-20%,16%,10µM*,-11%,5.6µM*
Cc1ccc(NC(=O)CSc2nncn2C)c(C)c1,x,2%,28%,4%[59 µM],-5%,-9%
CC(C)Oc1ccc(CNC(=O)c2ccc3c(c2)nc2n3CCCCC2)cc1,x,18%,16%[57 µM],66%[59 µM],5%,-18%
CCc1ccc2nc(N(Cc3cccnc3)C(=O)c3ccc(C#N)cc3)sc2c1,x,u,5%,-7%[59 µM],5%,-24%
COc1cc2sc3ccc(C#CC4(O)CCCCC4)cc3c(=O)c2cc1OC,x,x,43%,x,-8%,3%
COc1ccc(-c2nc3cc(C)ccn3c2NC(=O)c2cccc(F)c2)cc1,x,-4%,12%,2%[59 µM],13%,-19%
CCC1CSC(Nc2ccc(C(=O)/C=C/c3cccc(C)c3)cc2)=N1 (stereo not given),-4%,u,28%,2.8µM*,0%,-30%
Fc1ccccc1CSc1ccc(-c2ccco2)nn1,x,-6%,6%,40µM*,0%,10%
Cc1ccc(O)c(NC(=O)c2ccco2)c1,-7%,11%,23%,12%[59 µM],41%,-12%
COC(=O)C1=C(O)/C(=C\c2ccc(CNC(=O)C(=O)Nc3ccc(C)c(C)c3)o2)N=C1C,x,-4%,-9%,50µM*,0%,-26%
CN(CC(=O)NCc1ccco1)S(=O)(=O)c1cccc2cccnc12,x,-8%,37%,71µM*,-6%,-12%
O=C(CN1CCN(CC(=O)Nc2ccccc2Cl)CC1)Nc1ccc(F)c(F)c1,x,5%,37%,u,0%,-18%
COc1ccc(-c2nc(CSCC(=O)NCCC(C)C)c(C)o2)cc1OC,x,-11%,25%,-2%[59 µM],0%,-16%
CCOC(=O)C1=C(C)NC(=O)NC1c1ccco1 (stereo not given),u,79µM*,-6%,-13%[12.7 µM],0%,u
CCOC(=O)CSc1nc(N)c2c3c(sc2n1)CCCC3,x,9%,22%,71µM*,-3%,1%
CC(C)(C)c1ccc(OCC(O)CN2CCN(c3ccccn3)CC2)cc1 (stereo not given),x,u,40%,50µM*,-11%,8%
Cc1ccc2cc(C3CC(c4ccco4)=NN3S(=O)(=O)c3ccccc3)c(Cl)nc2c1 (stereo not given),-3%,-38%,18%,50µM*,11%,-23%
CCn1ccc2c(OCC(=O)Nc3ccc(C)c(Cl)c3)cccc2c1=O,x,-16%,21%,3%[59 µM],2%,-12%
CCc1nnc(NC(=O)CN2CCN(CC)CC2)s1,1%,-4%,31%,79µM*,-8%,-10%
SMILES,L3MBTL1 inh,BAZ2B block,HP1b chromo inh,G9a inh,GLS inhibitor,JMJD2A Tudor
Cc1[nH]n(-c2ccccc2)c(=O)c1/C=N/NC(=O)c1cccc(F)c1,x,79µM*,45%,25µM*,3%,79µM*
Cc1cc(C)cc(N2C(=O)CC(Sc3nnnn3-c3ccccc3)C2=O)c1 (stereo not given),6%,u,19%,-39%[0.501 µM],3%,-15%
Cc1ccc2nc(-c3cc(N)cc(N)c3)oc2c1,-4%,50µM*,-30%,-42%[59 µM],39%,u
CC(C)(C)NC(=O)COc1ccc(CNCc2ccccn2)cc1,u,50µM*,14%,x,-6%,56µM*
CCOc1cc(/C=N/NC(=O)CN2CCCCC2)ccc1OCc1ccc(Cl)cc1,-9%,50µM*,11%,-4%[59 µM],-1%,u
Cc1ccc(S(=O)(=O)c2nnn3c2nc(NCc2ccccc2Cl)c2sccc23)cc1,x,-8%,31%,-11%[59 µM],-10%,-4%
O=C(C1CCCCC1)N(Cc1cccnc1)c1nc2ccc(Cl)cc2s1,x,-8%,27%,8%[59 µM],2%,1%
Cc1[nH]c2ccc(C(=O)NCCCN3CCCCC3)cc2c1C,x,u,57%,4%,-5%,-1%
CCCCOc1ccc(C(=O)N(Cc2ccc(N(C)C)cc2)Cc2ccco2)cc1,x,10µM*,u,11µM*,-5%,20µM*
Cc1ccc(N=Cc2sc(O)c3ccccc23)cc1,34%,33%,67%,8.9µM*,1%,14%[57.1 µM]
Cc1cc(C(=O)Nc2ccccc2C(F)(F)F)no1,3%,-5%,42%,-16%[2.33 µM],-8%,8%
Cc1nc2ccc([N+](=O)[O-])cc2nc1C,9%,-17%,27%,0%,-13%,-18%
O=C1c2ccccc2C(=O)N1CCc1csc(NNc2nc(CCN3C(=O)c4ccccc4C3=O)cs2)n1,x,35µM*,-12%,u,19%,u
COc1ccccc1NC(=O)C1=C(C)Nc2nc(SCc3ccccc3)nn2C1c1cccc(O)c1 (stereo not given),x,0%,15%,-3%[59 µM],10%,-17%
COc1ccccc1CNCc1cc(OC)c(OC)c(OC)c1,x,79µM*,71µM*,7.9µM*,1%,40µM*
CCCCCC(=O)NC(NC(=S)NC1CCS(=O)(=O)C1)C(Cl)(Cl)Cl (stereo not given),u,19%,17%,25µM*,-6%,-6%
Cc1ccc(C(=O)COC(=O)c2cc(=O)[nH]c3ccccc23)cc1C,3%,50µM*,u,28µM*,-8%,-33%

# Assay outcomes: PubChem BioAssay, National Center for Advancing Translational Sciences (NCATS)
